# Measurements taken from PubChem BioAssay (NCATS).
# Results filed as inconclusive are left out. Values without a mark were called inactive. Active and inactive are the calls of the source. The call rests on the fitted dose curve; in most records, active means well fitted cell-killing curve with a large enough effect; inconclusive means small, poorly fitted or top-dose-only effect, or effect the other way; inactive means no such curve, though single readings can be large or run the other way. Peptide text beside a SMILES is read from it.
# Experiment: Viability qHTS for spleen associated tyrosine kinase inhibitor (SYKi) drug resistant MV4-11 cells (AID 1963824); further: nearly all actives have a fitted effect of over 35% in size
# Conditions: SYKi-resistant MV4-11 viability, CellTiter-Glo, 72 h; series mostly up to 45 µM; viability, % of control: at the top concentration
# Outline: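 SYK-inhibitor-resistant MV4-11 AML cells were seeded at 500 per well onto compound and cultured 72 hours (37 °C, 5% CO2). CellTiter-Glo was then added, and after 10 min at room temperature, luminescence gave viability.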
# Potency means the concentration at half of the fitted maximal effect.
SMILES,"viability, % of control",Potency
CN(C)c1ccc(C2O[C@@H](c3ccccc3)C[C@H](c3ccccc3)O2)cc1 (some centres not stated),66.1%,–
COc1ccnc(CCc2nc3ncccc3[nH]2)c1,86.4%,–
O=C(O)[C@@H]1C[C@H]2C[C@@H](CCc3nn[nH]n3)CC[C@H]2CN1,89.4%,–
CCNC(=O)Nc1ccc(-c2nc3c(c(N4CCOC[C@@H]4C)n2)CCN(c2ncccn2)C3)cc1,–,0.164 µM (active)
COC(=O)[C@H](Cc1ccccc1)NC(=O)[C@@H](N)CC(=O)O (H-Asp-Phe-OMe),–,inactive
O=C(O)[C@H]1Cc2ccccc2CN1,101% [at 4.97 µM],–
CCC(C)(Oc1ccc(C2(c3ccc(OC(C)(CC)C(=O)O)cc3)CCCCC2)cc1)C(=O)O (configuration not stated),–,inactive
N#Cc1cc(CN2CCC(Nc3ncnc4sc(Cl)cc34)CC2)ccc1F,–,13 µM (active)
CCCCCCOC(=O)/N=C(\N)c1ccc(NCc2nc3cc(C(=O)N(CCC(=O)OCC)c4ccccn4)ccc3n2C)cc1,–,0.82 µM (active)
N#Cc1ccc(C(=O)N2CCC3(CC2)N=C(N)c2c(F)ccc(F)c2N3)cn1,64.8%,–
CCN(CC)Cc1ccc(C(=O)N(CCc2ccccc2OC)[C@@H]2CCNC2)cc1,–,3.17 µM (active)
O=C1NC(=Nc2ccccc2F)S/C1=C\c1ccc(C(=O)O)cc1,98.5%,–
Nc1ccc(S(N)(=O)=O)cc1,93.6%,–
CC(=O)SCC(=O)c1ccc(NS(=O)(=O)c2ccc(OCCCN(C)C)cc2)nc1,–,2.91 µM (active)
N[C@@H](CC(=O)Nc1ccc(Oc2cc(F)c(F)cc2Br)cc1)C(=O)O,79.2%,–
O=C(O)c1n[nH]c2c1C[C@H]1C[C@@H]21,90.7%,–
CC(C)c1cccc(C(C)C)c1NC(=O)Nc1ccc(Sc2ccc([N+](=O)[O-])cc2)cc1,–,5.17 µM (active)
CNS(=O)(=O)CCc1ccc2[nH]cc(C3CCN(C)CC3)c2c1,89.6%,–
O=C(Nc1cccc(C(F)(F)F)c1)Nc1ccc(Br)cc1-c1nn[nH]n1,80%,–
CCCOc1ccccc1-c1nc2n[nH]nc2c(=O)[nH]1,91.1%,–
COc1ccc(C2=N[C@@H](c3ccc(Cl)cc3)[C@@H](c3ccc(Cl)cc3)N2C(=O)N2CCNC(=O)C2)c(OC(C)C)c1,–,10.3 µM (active)
CCOCC(O)COc1ccc(NC(=O)CC[S+](C)C)cc1 (configuration not stated),–,inactive
